KB-3-1 tox: kills parental KB-3-1 adenocarcinoma cells; Potency, µM (titrated, usually from 46.1 µM), hits mostly cytotoxic; KB-3-1 viability, CellTiter-Glo ATP luminescence, 72 h; 400,000 tested, 1.4% active; AID 1347075; further: nearly all actives have a fitted effect of over 60% in size
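Cells are dispensed, compounds pinned in, plates held at 37 °C for 72 h, then CellTiter-Glo is added and luminescence read after 10 minutes. Cell line: parental KB-3-1 in phenol-red-free DMEM, 10% FBS.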
TDP1 cell CPT: DT40-hTDP1 cell growth loss with CPT; chicken DT40 Tdp1-/-;hTDP1 cells + 20 nM CPT, ATP luminescence, 48 h; Potency, µM (highest dose often 46.2 µM), without a hit: at the top dose activity change, negative = growth inhibition, hits mostly inhibitors; 420,000 tested, 12% active; AID 686979; further: nearly all actives have a fitted effect of over 55% in size
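Chicken DT40 Tdp1-/- cells stably complemented with human TDP1 were seeded at 400 cells/well in medium containing 20 nM camptothecin, exposed to pin-transferred compounds, and grown at 37 °C for at least 48 hr. Viability was read as ATP luminescence.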
HT1080 IDH1KD tx: HT-1080 IDH1 knockdown cell toxicity (counter line). Potency, µM (doses to about 46.1 µM), for the others: top-dose activity, negative = toxicity, most hits filed as cytotoxic. HT-1080 IDH1 knockdown viability, ATP luminescence, 48 h. 360,000 tested, 2% active;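 further: 0% = DMSO wells and -100% = cell-free medium wells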
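Assay cells: HT-1080 with IDH1 knockdown, 750 per well, RPMI/5% FBS. Exposure: 48 h at 37 °C following 2 h pre-incubation. Read: CellTiter-Glo luminescence; fitted concentration-response, curve class assigned.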
HT1080NT lethal: kills 2HG-producing HT-1080-NT fibrosarcoma cells; HT-1080-NT fibrosarcoma viability, CellTiter-Glo ATP luminescence, 48 h; Potency, µM (top dose mostly 46.1 µM), for the others: at the top dose activity, negative = less viability, hits mostly cytotoxic; 360,000 tested, 1.6% active;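 further: NT is the 2HG producing partner of a matched IDH1 knockdown line; 0% = DMSO-treated cells and -100% = media-only wells without cells; nearly all actives have a fitted effect of over 55% in size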
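750 cells/well, RPMI + 5% FBS; 2 h settle, compound pin-transfer, 48 h at 37 degrees C. CellTiter-Glo 10 min RT, luminescence. Normalized to DMSO and media-only wells.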
DT40 TDP1 no CPT: qHTS for Inhibitors of human tyrosyl-DNA phosphodiesterase 1 (TDP1): qHTS in cells in absence of CPT | DT40 Tdp1-/- hTDP1 cells, no CPT, ATP luminescence, 48 h | Potency, µM (series often up to 46.2 µM), for the others: at the highest dose activity change, negative = growth inhibition, actives largely listed as inhibitors | 420,000 tested, 15% active; further: nearly all actives have a fitted effect of over 55% in size
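Growth kinetics read by CellTiter-Glo luminescence after ≥48 hr at 37 °C. Cells: DT40 Tdp1-/- stably carrying human TDP1, 400 per well, compound exposure in the absence of CPT (DMSO vehicle).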
KB-V1 cytotox: KB-V1 MDR subline cytotoxicity. KB-V1 MDR cells viability, CellTiter-Glo, 72 h. Potency, µM (titrated, usually from 46.1 µM), hits mostly cytotoxic. 400,000 tested, 3.4% active; further: nearly all actives have a fitted effect of over 60% in size
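Readout: CellTiter-Glo luminescence, 10 min after addition. Cells: KB-V1 MDR subline, 72 h at 37 degrees C with compound. Analysis: corrected, normalized data fitted to concentration-effect curves.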
* = called active by the depositor; i = inactive; ? = inconclusive; · = no result shown; ! = not confirmed by another sample; [ ] = dose if it differs, or a comment. Hits are enriched below; roughly 19% of the tested compounds scored in any of these assays. The call rests on the fitted dose curve; in most records, active means well fitted curve in the direction sought with a large enough effect; inconclusive means small, poorly fitted or top-dose-only effect, or another doubt; inactive means no such curve, though single readings can be large; an effect the other way counts as inactive or inconclusive. Unless noted, on the % scale 0 is the no-effect control and ±100 the full control effect; potency means the concentration at half of the fitted maximal effect.

SMILES	KB-3-1 tox	TDP1 cell CPT	HT1080 IDH1KD tx	HT1080NT lethal	DT40 TDP1 no CPT	KB-V1 cytotox
O=c1c2ccccc2oc2ccc(NCCCn3ccnc3)cc12	i	?	-8.4%	0.7%	?	?
COC(=O)c1ccc(Nc2nnc(-c3ccc(C)c(S(=O)(=O)NCC4CCCO4)c3)c3ccccc23)cc1 (centres undefined)	i	23.1µM*	-15.9%	-2.2%	23.1µM*	i
CS(=O)(=O)N1CCC(C(=O)Nc2ccc(Cl)c(C(F)(F)F)c2)CC1	i	?	-22.7%	?	23.1µM*	?
COc1ccc(CN(C)C(=O)/C=C/[C@H]2O[C@@H](n3cnc4c(N)ncnc43)[C@H](O)[C@@H]2O)cc1OC	i	-14.1%	5.2%	-0.1%	-5.8%	i
COc1cc(-c2noc(-c3cc(C)[nH]n3)n2)cc(OC)c1OC	i	-20.4%	·	·	?	i
Cc1ccc(NC(=O)NC(=O)N(C(C)C)S(=O)(=O)c2ccc(C)cc2)cc1	i	-1.9%	20.9%	5.9%	20.9%	i
COc1ccc(-c2c(-c3ccc(OC)c(C)c3O)n[nH]c2C)cc1	i	?	18.4µM*	?	?	i
O=C(CC[C@H]1O[C@@H](n2ccc(=O)[nH]c2=O)[C@H](O)[C@@H]1O)N1CCN(Cc2cccc3ccccc23)CC1	i	-11.9%	18.9%	11.0%	-20.4%	i
CCN(CC)c1ccc(NC(=O)c2ccco2)cc1	i	-6.9%	6.1%	18.5%	-12.6%	?
O=C(COc1c(Br)cc(Br)c2cccnc12)N1CCCCC1	i	-23.3%	-16.3%	-15.4%	?	i
COc1ccc(N2CCN(c3ccc(S(=O)(=O)N(C(C)C)C(C)C)cn3)CC2)cc1	i	4.61µM*	8.8%	13.4%	7.31µM*	i
COc1cccc(-n2c(-c3ccccc3)c[nH]c2=S)c1	i	?	-3.3%	-16.5%	?	i
O=C(Nc1ccc(F)cc1F)c1cc(-c2ccc(Cl)cc2)on1	i	-0.8%	·	·	?	i
CC(=O)NCC(=O)NCC1Cc2cc(C)cc(-c3ccccn3)c2O1 (centres undefined)	·	6.0%[9.04 µM]	·	·	2.1%	·
CCOC(=O)C(C)/C(C)=N\Nc1ccc([N+](=O)[O-])cc1[N+](=O)[O-] (centres undefined)	i	?	-22.1%	-1.2%	?	i
CCN(CC)CCn1nc2c3c(cccc3c1=O)-c1ccccc1-2	?	0.517µM*	20.6µM*	14.6µM*	0.0164µM*	5.8µM*
Cc1[nH]n(-c2ccccc2)c(=O)c1C(c1cccc([N+](=O)[O-])c1)c1c(C)[nH]n(-c2ccccc2)c1=O	i	?	-8.2%	1.2%	20.6µM*	i
COc1ccc2c(CNC3CCCCCC3)c(C(=O)O)n(Cc3cccc(F)c3)c2c1	i	-5.0%	·	·	?	i
CCOC(=O)C(C)/C(C)=N/NC(N)=S (centres undefined)	i	18.4µM*	-6.5%	?	?	i
Cc1[nH]n(-c2ccccc2)c(=O)c1C(c1ccc(C(=O)O)cc1)c1c(C)[nH]n(-c2ccccc2)c1=O	i	?	3.9%	0.2%	?	i
Cc1ccc(S(=O)(=O)N2CCCC2CNC(=O)c2ccc3c(c2)OCO3)cc1 (centres undefined)	i	?	-2.7%	-13.6%	18.4µM*	i
C/C(=N\NC(=O)c1ccc(C)cc1C)c1ccc2c(c1)Nc1ccccc1S2	i	?	?	-24.0%	16.4µM*	?
CC(C)C(=O)N1CCN(c2ccccc2NC(=O)c2cccc(Cl)c2)CC1	i	?	-1.2%	-2.1%	16.4µM*	i
Cc1cc(C(=O)Nc2ccc(C(C)C)cc2)c2c(C)nn(-c3ccccc3)c2n1	i	·	·	·	·	?
NC(=O)C1CCN(C(=O)c2ccco2)CC1	i	-2.9%	4.0%[9.24 µM]	10.8%	6.4%	i
SMILES	KB-3-1 tox	TDP1 cell CPT	HT1080 IDH1KD tx	HT1080NT lethal	DT40 TDP1 no CPT	KB-V1 cytotox
COc1ccc(NS(=O)(=O)c2cccc(C(=O)N3CCN(Cc4ccc5c(c4)OCO5)CC3)c2)cc1	i	25.9µM*	0.0%	-1.4%	?	i
CC1=C(C(=O)N2CCOCC2)CC(CC(=O)NCCCCc2ccccc2)C(=O)N1Cc1ccc(C(C)(C)C)cc1 (centres undefined)	i	23.1µM*	-20.6%	15.8%	16.4µM*	i
O=C(Cc1cccc(NC(=O)C2CCCN(C(=O)CCc3ccccc3)C2)c1)Nc1ccc(C(=O)N2CCCCC2)cc1 (centres undefined)	?	29.1µM*	-1.6%	-5.0%	23.1µM*	i
CCC(C)n1c(OC)nc2c1c(=O)n(C)c(=O)n2C (centres undefined)	i	23.1µM*	-16.5%	-6.8%	?	i
CCCNC(=S)NC1CC2CCCC(C1)N2Cc1ccc(F)cc1 (centres undefined)	i	?	-2.6%	5.4%	18.4µM*	i
Cc1c(OCC(=O)NCC(O)c2ccccc2)ccc2c3c(c(=O)oc12)CCCC3 (centres undefined)	i	?	-1.0%	-1.5%	?	i
NC(Cc1ccc(Cl)cc1)c1csc(NC(=O)NCCc2ccccc2)n1 (centres undefined)	?	23.1µM*	?	16.4µM*	?	i
COc1ccc(C2=Nc3ccccc3NC(=O)C2N(C(=O)c2cnc(C)cn2)c2ccc(N3CCOCC3)cc2)cc1 (centres undefined)	i	-9.1%	23.6%	13.2%	-25.9%	i
COc1ccc(S(=O)(=O)Nc2ccc(-c3ccc4nnc(C)n4n3)cc2)c(OC)c1	?	?	-26.4%	?	?	i
COc1ccc(OC)c(NC(=O)[C@H](Cc2ccccc2)N2Cc3ccccc3C2=O)c1	i	?	·	·	?	i
CCc1nc2ccc(C(=O)NCCCn3ccnc3)cn2c1N(C)Cc1ccc(N(C)C)cc1	i	?	4.4%	14.2%	-21.1%	i
COC(=O)Cn1ccc2cc(S(=O)(=O)N3CCCCC3)ccc21	i	20.6µM*!	11.6%	-3.2%	?	i
Cc1cccc(NC(=O)C2CCCN(c3nnc(-n4c(C)ccc4C)s3)C2)c1C (centres undefined)	·	14.6µM*	·	·	14.6µM*	·
CCN(CC)S(=O)(=O)c1ccc(Oc2ccccc2OC)cc1	i	18.4µM*	-20.9%	-3.6%	?	i
